Hits are enriched below; roughly 3% of the tested compounds scored in any of these assays.
TRAIL sens C8 = caspase-8 TRAIL sensitization. hit rate 1% among 360,000. AID 624354. inhibition (viability loss, TRAIL sensitization), % at 10 µM. NB7+C8 cells + TRAIL, ATPlite viability luminescence;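 active = compounds causing at least 50% loss of cell viability in the single-dose screen, relative to plate controls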
SENP6 block = blocks the human protease SENP6; Q9GZR1; Recombinant SENP6 catalytic domain, aminoluciferin luminescence; inhibition, % at 10 µM; hit rate 1.8% among 330,000; AID 2599;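 active = inhibition above about 50% at the single tested dose, limit read from the data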
PPC-1+TRAIL kill = PPC-1 cancer cell killing with TRAIL present; PPC-1 cells + TRAIL, ATPLite viability luminescence; cell killing (% activity), % at 4 µM or 5 µM; hit rate 0.41% among 220,000; AID 1443;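 active = cell killing above 50% in the first pass at 4 µM, then a duplicate retest at 5 µM averaging 50% or more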
SENP8 block-1 = blocks the human protease SENP8; Q96LD8; purified SENP8, Z-RLRGG-aminoluciferin cleavage, luminescence; inhibition, % at 10 µM; hit rate 1.2% among 330,000; AID 2540; in the data active = inhibition above about 50%
Target sequence (Q96LD8 whole entry, looked up): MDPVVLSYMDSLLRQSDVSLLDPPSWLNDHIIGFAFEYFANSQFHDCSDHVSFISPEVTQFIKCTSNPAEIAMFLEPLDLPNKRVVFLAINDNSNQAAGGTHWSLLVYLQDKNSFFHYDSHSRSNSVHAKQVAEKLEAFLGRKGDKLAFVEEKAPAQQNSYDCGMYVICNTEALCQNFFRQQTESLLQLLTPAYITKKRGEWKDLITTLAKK
SENP7 inh = SENP7 protease inhibition | Q9BQF6 | recombinant SENP7, Z-RLRGG-aminoluciferin luminescence, 40 min | inhibition, % at 5 µM | hit rate 1.5% among 330,000 | AID 434973;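 active = inhibition above about 50% at the single test dose, limit read from the data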
Target sequence (Q9BQF6 706-1050 limits assumed): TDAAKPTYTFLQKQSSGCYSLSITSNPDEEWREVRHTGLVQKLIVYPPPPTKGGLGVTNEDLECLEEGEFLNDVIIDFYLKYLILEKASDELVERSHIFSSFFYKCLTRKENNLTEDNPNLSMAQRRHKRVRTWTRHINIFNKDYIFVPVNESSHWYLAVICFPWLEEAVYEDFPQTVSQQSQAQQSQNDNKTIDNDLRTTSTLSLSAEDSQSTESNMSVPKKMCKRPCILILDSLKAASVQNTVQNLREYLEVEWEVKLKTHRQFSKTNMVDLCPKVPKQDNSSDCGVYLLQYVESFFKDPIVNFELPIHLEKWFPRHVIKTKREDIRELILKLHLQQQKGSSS
SENP8 block-2 = inhibitors of human SENP8 protease. Q96LD8. recombinant SENP8, Nedd8 substrate fluorescence. inhibition, % at 20 µM. hit rate 0.64% among 360,000. AID 602440; in the data active = inhibition mostly above about 40%, no sharp cut-off; inactive = mostly below about 27%
Large screens that a line does not name were inactive.

CNc1nc(Nc2ccc(Br)cc2)nc(N)c1[N+](=O)[O-]	SENP7 inh 88
CC1CCc2c(sc(NC(=O)CCC(=O)O)c2C(=O)NC2CC2)C1 (stereo not given)	none (no result: PPC-1+TRAIL kill)
COc1ccc(N=C(C)C2C(=O)c3ccccc3C2=O)cc1	TRAIL sens C8 73.9 (no result: SENP6 block, PPC-1+TRAIL kill, SENP8 block-1, SENP7 inh)
CC(=NCc1ccncc1)C1=C(O)c2ccccc2C1=O	PPC-1+TRAIL kill 50 (no result: TRAIL sens C8, SENP6 block, SENP8 block-1, SENP7 inh, SENP8 block-2)
Cc1ccc2cc(/C=N/Nc3nc4ccccc4[nH]3)c(Cl)nc2c1	TRAIL sens C8 87 (no result: SENP6 block, SENP8 block-1, SENP7 inh)
CCCn1c(=O)c(C(=O)NCc2ccco2)c(O)c2ccccc21	none
COc1ccc(C)cc1N=Nc1ccc(O)c2ncccc12	none (no result: SENP6 block, SENP8 block-1, SENP7 inh)
Cc1ccc(S(=O)(=O)n2ccc3c(OCCOCCNCc4ccc(F)cc4)cccc32)cc1	TRAIL sens C8 53 (no result: PPC-1+TRAIL kill)
COc1cccc(Nc2nc(-c3ccc(O)cc3)cs2)c1	none
CCOc1ccc(-n2c(C)cc(C(=O)CCl)c2C)cc1	TRAIL sens C8 52.6
COc1ccc(C(=O)Nc2ccc(OCC(F)(F)C(F)F)c(C(F)(F)F)c2)cc1OC	none
CCOC(=O)c1c(C)[nH]c(C(=O)NCCc2ccc(OC)c(OC)c2)c1C	none (no result: PPC-1+TRAIL kill)
O=C(NCc1ccc(F)cc1)C(c1ccco1)N(C(=O)c1csnn1)c1ccccc1 (stereo not given)	none (no result: PPC-1+TRAIL kill)
COc1ccccc1C(=O)COC(=O)Cc1ccccc1F	none (no result: PPC-1+TRAIL kill)
CC(C)(O)P(=O)(O)CCc1ccccc1	none
Cc1ccc2sc(N(CCCN(C)C)C(=O)c3ccc(S(=O)(=O)N(C)Cc4ccccc4)cc3)nc2c1C	TRAIL sens C8 69 (no result: PPC-1+TRAIL kill)
CCCNC1=C(N(C(C)=O)c2cccc(F)c2)C(=O)c2ccccc2C1=O	TRAIL sens C8 76, PPC-1+TRAIL kill 70 (no result: SENP6 block, SENP8 block-1, SENP7 inh)
COCOCCn1cc(CN2CCS(=O)(=O)N(Cc3ccc(-c4ccc(F)cc4)cc3)C(CC(C)C)C2=O)nn1 (stereo not given)	none (no result: SENP6 block, PPC-1+TRAIL kill, SENP8 block-1, SENP7 inh)
COc1cccc(-n2nc(C(C)=O)c(C#N)c2-c2ccco2)c1	none
Cc1cccc(-c2nc3ccccc3c(=O)[nH]2)c1	none (no result: PPC-1+TRAIL kill)
COc1ccc(OC)c(Nc2nc(-c3sc(NC(=O)c4ccccc4)nc3C)cs2)c1	SENP6 block 67, SENP8 block-1 52, SENP7 inh 53 (no result: TRAIL sens C8, SENP8 block-2)
Cc1ccc(N(CC(=O)NC2CCCC2)C(=O)CCC(=O)Nc2nc(C)cs2)cc1	none (no result: PPC-1+TRAIL kill)
Clc1ccc(/C=N/Nc2nnc(-c3ncc[nH]3)c3ccccc23)cc1	TRAIL sens C8 54
CCC(=O)N1CCCc2cc(S(=O)(=O)N3CCN(c4ccccc4F)CC3)ccc21	TRAIL sens C8 83
C/C(=N\NC(=O)c1cc(C)oc1C)c1ccc2ccccc2c1	none (no result: PPC-1+TRAIL kill)
Clc1nc(Cl)c2ncn(-c3ccccc3)c2n1	TRAIL sens C8 65 (no result: SENP6 block, PPC-1+TRAIL kill, SENP8 block-1, SENP7 inh)
CCOC(=O)/C(=C\c1cccnc1)C(=O)c1cc(C(C)=O)c(Nc2ccccc2)s1	TRAIL sens C8 94
CC(=O)c1ccc(OCc2cc(=O)n3ccsc3n2)cc1	none
O=C1/C(=C\c2ccccc2)CN(C(=O)CCN2CCCCC2)C/C1=C/c1ccccc1	TRAIL sens C8 91 (no result: SENP6 block, PPC-1+TRAIL kill, SENP8 block-1, SENP7 inh)
CCOC(=O)CC1C(=O)NCCN1c1nc2ccc(C)cn2c(=O)c1/C=C1\SC(=S)N(C(C)CC)C1=O (stereo not given)	none (no result: TRAIL sens C8, SENP8 block-2)
O=C(NCCCN1CCCC1)c1ccc2c(c1)N(Cc1ccccc1F)C(=O)c1ccccc1S2(=O)=O	none (no result: PPC-1+TRAIL kill)
COc1cc(/C=C2\COC/C(=C\c3cc(OC)c(OC)c(OC)c3)C2=O)cc(OC)c1OC	TRAIL sens C8 72 (no result: SENP6 block, SENP8 block-1, SENP7 inh)
O=C(O)c1cccc2c1C(=O)c1cc([N+](=O)[O-])cc([N+](=O)[O-])c1-2	SENP8 block-2 44 (no result: SENP6 block, PPC-1+TRAIL kill, SENP8 block-1, SENP7 inh)
COc1ccc(NC(=O)c2cc3cc(OC)ccc3oc2=N)cc1	none
C(=Cc1c[nH]c2ccccc12)c1ccc2ccccc2n1	TRAIL sens C8 71.5 (no result: SENP6 block, PPC-1+TRAIL kill, SENP8 block-1, SENP7 inh)
Cc1cccn2cc(-c3ccc(F)cc3)cc12	none
O=C(N/N=C/c1ccc(O)c(O)c1O)/C(=C/c1ccc([N+](=O)[O-])cc1)NC(=O)c1ccccc1	SENP8 block-2 72
CCc1ccc(C2=NN(C(=O)OC)C(O)(C(F)(F)F)C2)cc1 (stereo not given)	TRAIL sens C8 55
Cc1cc(C)n2nc(C(=O)Nc3ccc4c(c3)OCO4)nc2n1	none
CCOC(=O)C1CCCN(C(=O)c2cc3cc(OC)c(OC)cc3[nH]2)C1 (stereo not given)	none (no result: PPC-1+TRAIL kill)
[O-]/[N+](=C/c1ccccc1)c1ccccc1	none (no result: PPC-1+TRAIL kill)
Cn1c2ccccc2c(=O)n2c(=O)c3ccccc3cc12	SENP6 block 90, SENP8 block-1 97, SENP7 inh 95 (no result: TRAIL sens C8, SENP8 block-2)
CCC(=O)NCC(c1cccs1)S(=O)(=O)c1ccc(C)cc1 (stereo not given)	none (no result: PPC-1+TRAIL kill)
COC(=O)C12OCC34C(CC5C(C)=C(O)C(=O)CC5(C)C3C(O)C1O)OC(=O)C(OC(=O)C=C(C)C)C24 (stereo not given)	TRAIL sens C8 65 (no result: SENP6 block, PPC-1+TRAIL kill, SENP8 block-1, SENP7 inh)
Cc1ccccc1Nc1nc(-c2sc(NC(=O)c3cccc(Cl)c3)nc2C)cs1	SENP6 block 77, SENP8 block-1 60 (no result: TRAIL sens C8, SENP8 block-2)
O=[N+]([O-])c1ccc(-c2nc(C(Cl)Cl)c3ccccc3n2)cc1	TRAIL sens C8 60
N#CC(C#N)=C1SC(=Nc2ccccc2)C(=Nc2ccccc2)N1c1ccccc1	TRAIL sens C8 92 (no result: SENP6 block, PPC-1+TRAIL kill, SENP8 block-1, SENP7 inh)
COc1ccc(C(=O)O/N=C(\N)c2cccc(C)c2)cc1OC	none (no result: PPC-1+TRAIL kill)
O=[N+]([O-])c1cc(/C=N/N2CCOCC2)cs1	none (no result: PPC-1+TRAIL kill)
CC(=O)c1ccc(NC(=O)CC(C)S(=O)(=O)c2ccc3c(c2)CCN3C(C)=O)cc1 (stereo not given)	none (no result: PPC-1+TRAIL kill)
Cc1ccc(C(=O)OCc2cc3ccccc3[nH]c2=O)cc1	none
Cc1noc(/C=C/Nc2ccc(F)cc2F)c1[N+](=O)[O-]	SENP6 block 87.0, SENP8 block-1 83.8, SENP7 inh 97.2
O=C(Nc1ccccn1)c1ccc2c(=O)n3c(nc2c1)CCCCC3	TRAIL sens C8 60.3 (no result: PPC-1+TRAIL kill)
CC(=O)Nc1ccc(S(=O)(=O)NC(C)(C#N)C2CC2)cc1 (stereo not given)	none (no result: PPC-1+TRAIL kill)
CC(C)c1ccc(-n2c(-c3ccccc3)c[n+]3c2CCc2ccccc2-3)cc1	TRAIL sens C8 52.8 (no result: SENP6 block, SENP8 block-1, SENP7 inh)
CCOC(=O)NC(=O)/C(C#N)=N\Nc1ccc(Cl)cc1	SENP8 block-2 43
O=c1c(Br)ccc(Br)cc1Br	TRAIL sens C8 93 (no result: SENP6 block, PPC-1+TRAIL kill, SENP8 block-1, SENP7 inh)
Cc1[nH]n(-c2ccccc2)c(=O)c1C(c1cccc([N+](=O)[O-])c1)c1c(C)[nH]n(-c2ccccc2)c1=O	SENP8 block-2 49
Cc1cc(C2=NNC(=NC3CC3)SC2)c(C)n1-c1ccccc1	TRAIL sens C8 79 (no result: SENP6 block, SENP8 block-1, SENP7 inh)
Cc1cccc(C)c1NC(=O)C(=O)NCC1CCCN1S(=O)(=O)c1ccccc1 (stereo not given)	none (no result: PPC-1+TRAIL kill)
Nc1c(N(CCC2=CCCCC2)C(=O)COc2ccc(F)cc2)c(=O)[nH]c(=O)n1Cc1ccccc1	TRAIL sens C8 73 (no result: PPC-1+TRAIL kill)
Cc1cccc(N2CCN(S(=O)(=O)c3ccc4c(c3)CCCN4C(=O)C3CCC3)CC2)c1C	none (no result: PPC-1+TRAIL kill)
Cc1cc2nc(N3C(=O)CNC3=S)sc2cc1C	TRAIL sens C8 57, SENP6 block 95, SENP8 block-1 95, SENP7 inh 96

Assay outcomes deposited in PubChem BioAssay by Sanford-Burnham Center for Chemical Genomics.
